Most compounds without a hit are left out; they make up all but 1.3% or so of the library.
PrP 5UTR inh: inhibition of PrP 5' UTR reporter expression; inhibition, % (test concentration not listed); 340,000 tested, 0.35% active; AID 488862; cell-based PrP 5' UTR mRNA reporter, plate reader; in the data active = inhibition above about 52%
SARS 3CLpro inh: SARS-CoV 3CLpro protease inhibition | 290,000 tested, 0.14% active | AID 1706 | inhibition, % at 6 µM | recombinant SARS-CoV 3CLpro, quenched FRET peptide cleavage; in the data active = inhibition above about 12%
PrPC TRFRET: reduces human prion protein on the cell surface; 370,000 tested, 0.43% active; AID 720596; cell surface PrPC, TR-FRET read-out; P04156; inhibition, % at 13.8 µM; in the data active = inhibition above about 24%
CCHF vOTU inh-1: blocks the CCHF virus ovarian tumor domain protease | CCHFV vOTU protease, Pep-AMC fluorescence | inhibition, % at 11.5 µM | 370,000 tested, 0.55% active
CCHF vOTU inh-2: CCHFV vOTU protease inhibition, confirmation. Recombinant CCHFV vOTU, Pep-AMC fluorescence. AID 686976. shares compounds with CCHF vOTU inh-1. 1,900 tested, 17% active. inhibition, % at 11.5 µM
Of the large screens only hits and unclear results are named; the others gave an inactive call (follow-up assays come after a bar, where shown). Rule as the data show it, unless noted: active = inhibition above about 30%; inactive = the rest.

COc1ccc(C2(c3ccc(OC)cc3)NC(=O)N(CC(=O)N(C)C3CCC(C)CC3)C2=O)cc1 (stereo unspecified)	CCHF vOTU inh-1 30 (no result: SARS 3CLpro inh) | CCHF vOTU inh-2 inactive
CCc1sc(N2C(=O)C3C4CCC(C4=C(C)C)C3C2=O)nc1-c1ccccc1 (stereo unspecified)	none
CC(C)C1OC(CCc2ccccc2)Cc2[nH][nH]c(=O)c21 (stereo unspecified)	CCHF vOTU inh-1 33 (no result: PrP 5UTR inh, SARS 3CLpro inh) | CCHF vOTU inh-2 inactive
CCCCC1C2=C(CC(C)(C)CC2=O)OC2=C1C(=O)CC(C)(C)C2	CCHF vOTU inh-1 30 | CCHF vOTU inh-2 inactive
O=P(c1ccccc1)(c1ccccc1)c1ccc(O)cc1	none
CCN1C(=O)[C@@H]2[C@H](C1=O)[C@@H]1C(=O)Nc3ccccc3C(=O)N1[C@@H]2c1ccc(OC)cc1	CCHF vOTU inh-1 34 (no result: SARS 3CLpro inh) | CCHF vOTU inh-2 inactive
O=C(Cc1ccccc1)Nc1ccc(NC(=O)c2ccccc2)nc1	CCHF vOTU inh-1 33 | CCHF vOTU inh-2 inactive
O=S(=O)(Nc1ccc(Cl)c(C(F)(F)F)c1)c1cnc[nH]1	CCHF vOTU inh-1 32.2 | CCHF vOTU inh-2 inactive
Cc1coc2c(C)c3oc(=O)c(CCC(=O)NCCC(=O)O)c(C)c3cc12	none
Cc1oc2c(c1C(=O)O)C(=O)c1ccccc1C2=O	CCHF vOTU inh-1 67 | CCHF vOTU inh-2 78
Cc1ccc(S(=O)(=O)N2[C@@H](c3ccc(Br)cc3)C(C(=O)O)=CC[C@H]2c2ccc(Cl)cc2)cc1	CCHF vOTU inh-1 39 (no result: SARS 3CLpro inh) | CCHF vOTU inh-2 inactive
COC(=O)c1cc(NS(=O)(=O)c2ccc(N3CCCCC3)c([N+](=O)[O-])c2)cc(C(=O)OC)c1	none
Cc1cc(N2CCNC[C@@H]2C)ccc1N1CC[C@@H](O)C1	none (no result: PrP 5UTR inh, SARS 3CLpro inh)
CCOC(=O)C(CNc1ccc(O)cc1)NC(=O)c1ccccc1 (stereo unspecified)	CCHF vOTU inh-1 49 (no result: PrP 5UTR inh, SARS 3CLpro inh) | CCHF vOTU inh-2 inactive
CCCCOCCCNC(=O)c1ccc(NC(C)=O)cc1	none
CC(=O)N(c1ccccc1C)c1ccccc1C	CCHF vOTU inh-1 34 (no result: SARS 3CLpro inh) | CCHF vOTU inh-2 inactive
COc1ccc(C(=O)Nc2nc3ccccc3[nH]2)cc1	none
CC1([N+](=O)[O-])COP(=O)(Nc2cccc(Cl)c2)OC1 (stereo unspecified)	CCHF vOTU inh-1 38 (no result: SARS 3CLpro inh) | CCHF vOTU inh-2 inactive
Cc1ccnc(N/N=C/c2ccco2)n1	none
Cc1cc(Br)c(NC(=O)CN(C)CCOc2ccccc2)c(Br)c1	none
Cc1ccc([C@@H]2CC=C(C(=O)O)[C@H](c3ccc(Br)cc3)N2S(=O)(=O)c2ccccc2C)cc1	CCHF vOTU inh-1 39 (no result: SARS 3CLpro inh) | CCHF vOTU inh-2 inactive
CCOC(=O)c1c(S(=O)(=O)NCC(=O)NCc2ccc(C)cc2)c(C)n(C)c1C	CCHF vOTU inh-1 42 | CCHF vOTU inh-2 inactive
C#CCOc1ccc(/C=C2/C(=O)N(c3ccc(S(N)(=O)=O)cc3)N=C2C)cc1OC	none (no result: PrP 5UTR inh, SARS 3CLpro inh)
CCOc1ncccc1C(=O)Nc1cc(S(=O)(=O)N2CCOCC2)ccc1OCC(F)(F)F	CCHF vOTU inh-1 55 (no result: SARS 3CLpro inh) | CCHF vOTU inh-2 inactive
COc1ccc(CNS(=O)(=O)c2ccc(OC)cc2)cc1	none
O=C(CCC(=O)Nc1ccc(Cl)cc1Cl)N/N=C/c1ccc([N+](=O)[O-])o1	CCHF vOTU inh-1 39 (no result: PrP 5UTR inh) | CCHF vOTU inh-2 inactive
Cn1c(NC2CCCCC2)cc(=O)n(C)c1=O	none
COC(=O)c1cc(C)nc2c1C(=O)C(=O)C=C2N1CCOCC1	CCHF vOTU inh-1 107 | CCHF vOTU inh-2 109
Oc1ccc(NCc2ccccc2OCc2ccccc2F)cc1	none
S=C(Nc1ccc(Cl)cc1)Nc1cccc2cnccc12	CCHF vOTU inh-1 57.7 | CCHF vOTU inh-2 88.5
CCOc1cc(C(=O)Nc2ccc(S(=O)(=O)Nc3nnc(CC)s3)cc2)cc(OCC)c1OCC	CCHF vOTU inh-1 38 | CCHF vOTU inh-2 inactive
F[B-](F)(F)COCc1ccccc1C#Cc1ccccc1	none (no result: PrP 5UTR inh, SARS 3CLpro inh)
COc1cc(N)c2ncccc2c1Cl	CCHF vOTU inh-1 97 (no result: SARS 3CLpro inh) | CCHF vOTU inh-2 inactive
CC(=O)Nc1ccc(NC(=O)c2ccc(S(=O)(=O)N3CCCCCC3)cc2)cc1	CCHF vOTU inh-1 43 (no result: PrP 5UTR inh, SARS 3CLpro inh) | CCHF vOTU inh-2 inactive
O=C1Nc2ccccc2/C1=N\N=C\c1ccc(O)c(O)c1	CCHF vOTU inh-1 33.0 | CCHF vOTU inh-2 inactive
O=C1c2ccccc2C(c2nnnn2Cc2ccccc2)N1CCCn1ccnc1 (stereo unspecified)	none (no result: PrP 5UTR inh, SARS 3CLpro inh)
Cc1cc(C)cc(NC(=O)CN(C)S(=O)(=O)c2cccc3nsnc23)c1	none
COC1=C(Nc2ccc(O)cc2)C(=O)c2ccccc2C1=O	CCHF vOTU inh-1 40 | CCHF vOTU inh-2 inactive
CC(=O)c1ccc(OC(=O)CN2C(=O)c3ccccc3C2=O)cc1	none
Cc1cc(C)c(NC(=O)Cn2nnc(C(=O)NCc3ccco3)c2N)c(C)c1	none

Compound activity (PubChem BioAssay)
